Data as given in article PMC4336329 (PLoS ONE, 2015).
The whole screen tested about 310,000 compounds, of which about 14,000 (4.5%) showed an effect of 50% or more. The effect is printed as a negative number. The entries come from a sample that favours strong results as a whole.

What follows are compounds tested against human ether-à-go-go-related gene (hERG) potassium channel (human, UniProt Q12809) (assay: primary screen, population patch clamp on CHO cells stably expressing hERG; higher = less effect of the substance).
Chain of human ether-à-go-go-related gene (hERG) potassium channel (Q12809 whole entry, looked up): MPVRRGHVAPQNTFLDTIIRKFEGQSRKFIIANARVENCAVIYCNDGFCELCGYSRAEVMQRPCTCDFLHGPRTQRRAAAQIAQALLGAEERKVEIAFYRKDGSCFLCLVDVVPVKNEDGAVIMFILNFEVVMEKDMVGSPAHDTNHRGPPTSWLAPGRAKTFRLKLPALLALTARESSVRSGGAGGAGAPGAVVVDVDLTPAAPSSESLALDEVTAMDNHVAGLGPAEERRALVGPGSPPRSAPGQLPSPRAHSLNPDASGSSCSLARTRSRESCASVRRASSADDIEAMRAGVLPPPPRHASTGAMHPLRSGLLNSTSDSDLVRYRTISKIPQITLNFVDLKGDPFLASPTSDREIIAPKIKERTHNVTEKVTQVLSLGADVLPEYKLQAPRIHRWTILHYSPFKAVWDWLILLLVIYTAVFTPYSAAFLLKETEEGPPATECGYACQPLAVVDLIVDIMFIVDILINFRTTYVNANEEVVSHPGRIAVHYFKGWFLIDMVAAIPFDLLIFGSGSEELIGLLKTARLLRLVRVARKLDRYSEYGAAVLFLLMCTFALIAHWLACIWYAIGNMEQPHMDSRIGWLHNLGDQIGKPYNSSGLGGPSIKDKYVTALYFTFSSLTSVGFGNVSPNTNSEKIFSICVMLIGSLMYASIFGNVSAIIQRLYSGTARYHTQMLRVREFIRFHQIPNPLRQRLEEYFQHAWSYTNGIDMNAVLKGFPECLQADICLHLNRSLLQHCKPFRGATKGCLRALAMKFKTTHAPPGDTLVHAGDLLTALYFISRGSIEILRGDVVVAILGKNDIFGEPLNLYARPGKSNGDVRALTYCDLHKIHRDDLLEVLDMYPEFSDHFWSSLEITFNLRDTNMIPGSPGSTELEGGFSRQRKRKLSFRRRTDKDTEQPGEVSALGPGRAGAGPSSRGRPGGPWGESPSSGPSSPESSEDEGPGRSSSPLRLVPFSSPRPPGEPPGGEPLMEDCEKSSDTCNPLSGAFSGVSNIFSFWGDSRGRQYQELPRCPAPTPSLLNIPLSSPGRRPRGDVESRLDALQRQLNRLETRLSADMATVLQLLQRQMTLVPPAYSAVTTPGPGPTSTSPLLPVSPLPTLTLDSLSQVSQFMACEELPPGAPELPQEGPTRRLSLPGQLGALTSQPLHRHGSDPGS
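Also: peak tail current of the secondary pulse compared with the same well before compound.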

Compound	hERG current change (%, negative = inhibition) at 10uM
CC1CCCN(CCOc2ccc(Br)cc2)C1 (centres unmarked)	-51.3%
C=CCNC(=O)CCCc1ccccc1	7.65%
O=C1c2ccccc2C(=O)N1CCCc1cn(C[C@H]2CC[C@@H]([C@@H]3CC[C@H](Cn4cc(CCCN5C(=O)c6ccccc6C5=O)nn4)O3)O2)nn1	-23.8%
CC(=O)c1cccc(CN2CCC(CO)(CCCc3ccccc3)CC2)c1	-63.9%
O=C(COc1ncnc2cc([N+](=O)[O-])ccc12)NC1CCCCC1	-2.76%
CCOC(=O)CC(=O)CSc1nc2nc(C)cc(C)n2n1	8.34%
CCOC(CNC(=O)c1cccn2c(=O)c3cc(Cl)ccc3nc12)OCC	-7.16%
COc1ccc(N(CC(=O)NCc2cccc(OC)c2)S(=O)(=O)c2c(C)noc2C)cc1	-41.1%
CCCc1[nH]n(-c2nc3ccccc3s2)c(=O)c1C=NCC1CCCO1 (centres unmarked)	-65.5%
Cc1ccc2oc(=O)c3cc(C(=O)NCCCN4CC(C)CC(C)C4)sc3c2c1 (centres unmarked)	-49.2%
CCOC(=O)N1CCN(C(=O)CNC(=O)c2ccc(Br)o2)CC1	11.7%
COc1ccc(C2c3[nH]c4ccccc4c3CCN2Cc2cccn2-c2ncccn2)cc1C (centres unmarked)	-52%
CNCCc1ccc(O)c(O)c1.Cl	12.7%
O=C(Cn1c(C(=O)N2CCc3ccccc3C2)cc2sccc21)c1ccccc1	4.01%
O.O=C1NC2(O)C(=O)c3ccccc3C2(O)N1 (centres unmarked)	11%
O=c1[nH]c2ccccc2cc1CN(Cc1cccnc1)S(=O)(=O)c1ccc(Cl)cc1	-56.2%
Nc1nc(Nc2ccccc2)nc(NC2CCCCC2)c1[N+](=O)[O-]	18.9%
O=C(Nc1cc(Cl)ccc1O)C1CC(c2ccccc2Cl)=NO1 (centres unmarked)	20.3%
COc1cc(C(=O)NCc2ccc(S(N)(=O)=O)cc2)ccc1OCC(=O)Nc1cccc(C(F)(F)F)c1	15.5%
COc1ccccc1C(=O)NC(=O)COc1cc(Cl)ccc1Cl	0.882%
O=C(/C=C/c1ccc(Cl)c(Cl)c1)NCCCn1ccnc1	-41.7%

Compound	hERG current change (%, negative = inhibition) at 10uM
CC(C)(C)NCc1cc(Cl)ccc1OCc1ccccc1F.Cl	-43.3%
CCN(CC)S(=O)(=O)c1ccc(C(=O)OCCN2C(=O)CCC2=O)cc1	-7.82%
COCC(C)NC(=O)CSc1nc2nn(-c3ccccc3)c(=O)c-2c2n1CCCCC2 (centres unmarked)	8.5%
COc1cc2cc(CCOC(=O)c3ccc(C#N)cc3)oc(=O)c2cc1OC	-37.9%
CCCN(C#N)c1nc(NCC)nc(NC(C)C)n1	-10.2%
COc1ccc(/C=C2\SC(=O)N(CC(=O)NCCCn3ccnc3)C2=O)cc1	-44.5%
O=C(NC1CCCC1)c1ccccc1OCc1ccccc1	-39.6%
CCOc1cc(-c2sc(Nc3ccc(CC)cc3)n[n+]2-c2ccccc2)ccc1OC.[Cl-]	-78.7%
Cc1ccc(OCCCCN2CCc3ccccc3C2)c(C)c1.Cl	-34.1%
N/C(=N\OC(=O)c1cc(Br)ccc1Cl)c1ccccn1	13.1%
CCc1noc(C)c1C(=O)Nc1ccc(S(=O)(=O)N2CCCCC2)cc1	-7.54%
O=C(CN1CCN(Cc2ccc(Cl)cc2)CC1)N/N=C/c1ccncc1	-80.1%
O=C(c1ccc(-n2cnnn2)cc1)N1CCN(C(c2ccccc2)c2ccccc2)CC1	-64.7%
O=C(CCN1CCN(Cc2ccccc2)CC1)Nc1ccccc1Cl	-46.2%
O=S1(=O)c2ccccc2N=NN1Cc1ccc(Cl)cc1	16.1%
O=C(NNC(=O)C1[C@H]2CCCC[C@@H]12)Nc1cccc2ccccc12 (some centres unmarked)	-6.11%
Cc1c(CN2CC[C@@H](N3CCN(c4ccccn4)CC3)[C@H](O)C2)[nH]c2ccc(F)cc12	-60.9%
Cc1ccc(NC(=S)N(CCCN2CCCC2)Cc2cccn2Cc2ccc(Cl)cc2)cc1Cl	6.99%
N#Cc1nc(-c2cccs2)oc1NCc1ccco1	-5.22%
O=C(O)C(=O)/C(=C\c1ccccc1)c1ccc2ccccc2n1	13.9%
